Laboratory results reported in PubChem BioAssay (NCI).
The panel holds about 83,000 compounds, 20% with a hit somewhere; the sample as a whole holds those more often.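 Single-dose data. Exposure time 48 hours. Values below 10 considered active.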 Values without a mark were called inactive. Calls of active or inactive are those of the source.

Assays:
Experiment in all cases: NCI-60 one-dose screen, 48 h (100 = growth as untreated, 0 = no growth, -100 = all killed)
Details in all cases: 10 µM
[1] = system: SK-MEL-2 melanoma
[2] = system: EKVX NSCLC
[3] = system: SN12C renal
[4] = system: UO-31 renal
[5] = system: TK-10 renal
[6] = system: ACHN renal
[7] = system: CAKI-1 renal
[8] = system: A498 renal
[9] = system: CCRF-CEM leukemia
[10] = system: MOLT-4 leukemia

Cc1ccc([N+](=O)[O-])c(C(=O)Nc2ccc(-c3ccc4c(c3)NC(=O)/C4=C\c3ccc[nH]3)cc2)c1
growth [1]: 75.5%
growth [2]: 25.7%
growth [3]: 60.1%
growth [4]: 76.6%
growth [5]: 105%
growth [6]: 66.4%
growth [7]: 69.4%
growth [8]: 134%
growth [9]: 22.1%
growth [10]: 14.1%

CN1CCCN(Cc2ccc(C(=O)Nc3cccc(Nc4ccc5cc(O)ccc5n4)c3)cc2C(F)(F)F)CC1
growth [1]: 111%
growth [2]: 71.1%
growth [3]: 86.8%
growth [4]: 91.7%
growth [5]: 134%
growth [6]: 86.4%
growth [7]: 74.7%
growth [8]: 139%
growth [9]: -9.62% (active)
growth [10]: -6.61% (active)

CC1CC(c2ccc(N(C)C)cc2)=NN1c1nc(O)c(C2=c3cc(Br)ccc3=NC2=O)s1 (stereo not given)
growth [1]: 98.9%
growth [2]: 61.9%
growth [3]: 106%
growth [4]: 78.3%
growth [5]: 94.4%
growth [6]: 92.2%
growth [7]: 101%
growth [8]: 103%
growth [9]: 29.8%
growth [10]: 70.5%

O=c1[nH]c2ccccc2cc1CSc1ccc(Nc2nccc(-c3ccc4c(c3)OCO4)n2)cc1
growth [1]: 108%
growth [2]: 94.2%
growth [3]: 96%
growth [4]: 95.6%
growth [5]: 89.4%
growth [6]: 94.7%
growth [7]: 98%
growth [8]: 121%
growth [9]: 98.4%
growth [10]: 102%

O=C(CNc1nc(-c2ccccc2)cs1)Nc1cccc(Cl)c1
growth [1]: 38.2%
growth [2]: 13.6%
growth [3]: 41.4%
growth [4]: 9.97% (active)
growth [5]: 52.5%
growth [6]: 28.3%
growth [7]: 28.4%
growth [8]: 66.5%
growth [9]: 26.3%
growth [10]: 7.42% (active)

O=C(CNc1nc(-c2ccccc2)cs1)Nc1ccc(Br)cc1
growth [1]: -76.8% (active)
growth [2]: -95.9% (active)
growth [3]: -90.3% (active)
growth [4]: -98.2% (active)
growth [5]: -95.3% (active)
growth [6]: -100% (active)
growth [7]: -92.3% (active)
growth [8]: -89.6% (active)
growth [9]: 5.21% (active)
growth [10]: -12.4% (active)

CN1C(=O)N(C)C2SC(N/N=C/c3ccccc3F)=NC21 (stereo not given)
growth [1]: 56.4%
growth [2]: 86.4%
growth [3]: 71.3%
growth [4]: 60.6%
growth [5]: 83.6%
growth [6]: 85.5%
growth [7]: 67.4%
growth [8]: 82.4%
growth [9]: 67.3%
growth [10]: 44.5%

O=c1[nH]c2ccc(Cl)cc2cc1CSc1ccc(Nc2nccc(-c3ccc4ccccc4c3)n2)cc1
growth [1]: 97.2%
growth [2]: 83.6%
growth [3]: 62.6%
growth [4]: 96.2%
growth [5]: 79.8%
growth [6]: 100%
growth [7]: 97.1%
growth [8]: 119%
growth [9]: 80%
growth [10]: 80.5%

Nc1nc2c(F)c(F)c(F)c(F)c2s1
growth [1]: 106%
growth [2]: 46.1%
growth [3]: 113%
growth [4]: 91%
growth [5]: 101%
growth [6]: 114%
growth [7]: 85.7%
growth [8]: 114%
growth [9]: 106%
growth [10]: 105%

COc1cc2c(cc1OC)/C(=C\c1sc(Nc3ccc(O)cc3)nc1O)C(C(=O)O)=N2
growth [1]: -9.38% (active)
growth [2]: 59.9%
growth [3]: 35.4%
growth [4]: 39.7%
growth [5]: 77.4%
growth [6]: 37.8%
growth [7]: 26.9%
growth [8]: 103%
growth [9]: 19.3%
growth [10]: 25.9%

O=C(c1ccc(O)cc1)C1[C@H](c2ccccc2Br)[C@@H](c2ccccc2)NC12C(=O)Nc1ccc(Br)cc12 (stereo not given in full)
growth [1]: 38.1%
growth [2]: 32%
growth [3]: 15.1%
growth [4]: 35.8%
growth [5]: 76.2%
growth [6]: 37.9%
growth [7]: 24.1%
growth [8]: 80.5%
growth [9]: 31.4%
growth [10]: 11%

O=C1CCC(N2Cc3c(NCc4ccc(-c5ccccc5)cc4)cccc3C2=O)C(=O)N1 (stereo not given)
growth [1]: 101%
growth [2]: 84.2%
growth [3]: 73.8%
growth [4]: 45.3%
growth [5]: 79.1%
growth [6]: 73.2%
growth [7]: 82.8%
growth [8]: 70.5%
growth [9]: 19.9%
growth [10]: 13.4%

C=CC(=O)Nc1ccc(C(=O)/C=C/c2ccc(N(C)CCF)cc2)c(O)c1
growth [1]: -53.4% (active)
growth [2]: -25% (active)
growth [3]: -60.2% (active)
growth [4]: -96.6% (active)
growth [5]: -23.7% (active)
growth [6]: -68.6% (active)
growth [7]: -90.8% (active)
growth [8]: 17.5%
growth [9]: 13.1%
growth [10]: -3.17% (active)

Cc1ccc(NCC(=O)Nn2c(COc3ccccc3)nc3ccccc3c2=O)cc1
growth [1]: 87.2%
growth [2]: 84.6%
growth [3]: 40.4%
growth [4]: 80.8%
growth [5]: 86.9%
growth [6]: 72.8%
growth [7]: 44.3%
growth [8]: 91.9%
growth [9]: 101%
growth [10]: 106%

COc1cc(/C=C/C(=O)c2ccc(NC(=O)CSc3nnc(-c4c[nH]c5ccccc45)n3-c3ccccc3)cc2)cc(OC)c1OC
growth [1]: 99.9%
growth [2]: 90.6%
growth [3]: 74.2%
growth [4]: 75%
growth [5]: 117%
growth [6]: 89.3%
growth [7]: 95.7%
growth [8]: 138%
growth [9]: 60.5%
growth [10]: 41.5%

CC(=O)c1ccc(Nc2nc(SC(C)C)nc(-c3ccccc3)c2C#N)cc1
growth [1]: 111%
growth [2]: 39.7%
growth [3]: 10.9%
growth [4]: -53.6% (active)
growth [5]: 6.61% (active)
growth [6]: -56.9% (active)
growth [7]: 8.35% (active)
growth [8]: 94.7%
growth [9]: 97.5%
growth [10]: 82.9%

COC(=O)c1c(C(=O)OC)c2n(c1C)[C@@H]([C@@H](C)[C@H]1CC[C@H]3[C@@H]4CCC5=CC(=O)CC[C@]5(C)[C@H]4CC[C@]13C)SC2
growth [1]: 40.2%
growth [2]: 26.2%
growth [3]: 58%
growth [4]: 30.1%
growth [5]: 57.9%
growth [6]: 46%
growth [7]: -3.55% (active)
growth [8]: 71.8%
growth [10]: 2.64% (active)

O=C(CSc1nnc(-c2ccc3nc(-c4ccc(Cl)cc4)[nH]c3c2)o1)Nc1ccc(Br)cc1
growth [1]: -69.6% (active)
growth [2]: 27.9%
growth [3]: -89.2% (active)
growth [4]: 21.9%
growth [5]: 86%
growth [6]: -62.5% (active)
growth [7]: -27.8% (active)
growth [8]: 66.1%
growth [9]: 6.06% (active)
growth [10]: -0.919% (active)

CS(=O)(=O)Nc1ccc(-c2ccc3c(c2)ncn3-c2ccc(NC(=O)Nc3ccc(Cl)c(C(F)(F)F)c3)cc2)cc1
growth [1]: -83% (active)
growth [2]: -60.3% (active)
growth [3]: -68.7% (active)
growth [4]: -65.1% (active)
growth [5]: -6.45% (active)
growth [6]: -63.7% (active)
growth [7]: -55.2% (active)
growth [8]: -85.9% (active)
growth [9]: -31.7% (active)
growth [10]: -36.8% (active)

O=C(O)CCCCCCCCCCN1C(=O)/C(=C/c2cnc(-c3ccccc3)s2)SC1=S
growth [1]: 93.2%
growth [2]: 52.8%
growth [3]: 30.1%
growth [4]: 77.5%
growth [5]: 150%
growth [6]: 70.3%
growth [7]: 61.6%
growth [8]: 99.8%
growth [10]: 39.1%

COC(=O)C(Cc1ccc(O)c(O)c1)NC(=O)C(CSC/C=C(\C)CCCC(C)CCCC(C)CCCC(C)C)NC(C)=O (stereo not given)
growth [1]: 74.5%
growth [2]: 47%
growth [3]: 26.3%
growth [4]: 43.7%
growth [5]: 45.3%
growth [6]: 31.4%
growth [7]: 28.4%
growth [8]: 102%
growth [10]: 7.78% (active)

COc1ccc(NC(=O)Cn2c(/C=C/c3ccc(N(C)C)cc3)nc3ccccc3c2=O)cc1
growth [1]: 76.4%
growth [2]: 71.2%
growth [3]: 24%
growth [4]: 2.65% (active)
growth [5]: 62.8%
growth [6]: -2.17% (active)
growth [7]: 18.9%
growth [8]: 56.5%
growth [9]: 90.9%
growth [10]: 85.3%

Cc1cc(=O)oc2cc(OCCCCOc3ccc(/C=C/C(=O)Nc4ccc(F)c(Cl)c4)cc3)ccc12
growth [1]: 117%
growth [2]: 96.4%
growth [3]: 96.4%
growth [4]: 86.1%
growth [5]: 112%
growth [6]: 107%
growth [7]: 96%
growth [8]: 108%
growth [10]: 93.5%

Nc1cc(-c2cccc(C(=O)NCc3ccc4c(c3)OCO4)c2)ccn1
growth [1]: 105%
growth [2]: 76.8%
growth [3]: 104%
growth [4]: 71.9%
growth [5]: 103%
growth [6]: 97%
growth [7]: 92.3%
growth [8]: 106%
growth [9]: 98.9%
growth [10]: 91.1%

COc1ccc2[nH]cc(/C=N/Nc3ccc(Br)cn3)c2c1
growth [1]: 73.5%
growth [2]: 22.9%
growth [3]: 23.7%
growth [4]: 11%
growth [5]: 54%
growth [6]: 26.7%
growth [7]: 30.9%
growth [8]: 50.7%
growth [9]: 11.2%
growth [10]: 24.6%

COc1ccc(CCN2C(=O)/C(=C/c3csc(C#N)n3)SC2=S)cc1OC
growth [1]: 85.6%
growth [2]: 79.8%
growth [3]: 31.8%
growth [4]: 15.5%
growth [5]: 1.31% (active)
growth [6]: 8.31% (active)
growth [7]: 25.3%
growth [8]: 80%
growth [10]: -10.7% (active)
